Screening results (PubChem)
This is a sample that favours compounds with a hit; in the whole collection about 28% have one here.
Plk1 PBD FP: Plk1 polo box domain binding inhibitors, primary screen, biochemical, fluorescence polarization; Serine/threonine-protein kinase PLK1 (Homo sapiens), P53350; Plk1 PBD phosphopeptide binding; inhibition, %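 (tested at about 20 µM)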; 97,000 tested, 0.13% active; AID 693, 2007; in the data active = inhibition above about 34%, passing the limit was not always enough
Target sequence (P53350 whole entry, looked up, the tested form may be a part): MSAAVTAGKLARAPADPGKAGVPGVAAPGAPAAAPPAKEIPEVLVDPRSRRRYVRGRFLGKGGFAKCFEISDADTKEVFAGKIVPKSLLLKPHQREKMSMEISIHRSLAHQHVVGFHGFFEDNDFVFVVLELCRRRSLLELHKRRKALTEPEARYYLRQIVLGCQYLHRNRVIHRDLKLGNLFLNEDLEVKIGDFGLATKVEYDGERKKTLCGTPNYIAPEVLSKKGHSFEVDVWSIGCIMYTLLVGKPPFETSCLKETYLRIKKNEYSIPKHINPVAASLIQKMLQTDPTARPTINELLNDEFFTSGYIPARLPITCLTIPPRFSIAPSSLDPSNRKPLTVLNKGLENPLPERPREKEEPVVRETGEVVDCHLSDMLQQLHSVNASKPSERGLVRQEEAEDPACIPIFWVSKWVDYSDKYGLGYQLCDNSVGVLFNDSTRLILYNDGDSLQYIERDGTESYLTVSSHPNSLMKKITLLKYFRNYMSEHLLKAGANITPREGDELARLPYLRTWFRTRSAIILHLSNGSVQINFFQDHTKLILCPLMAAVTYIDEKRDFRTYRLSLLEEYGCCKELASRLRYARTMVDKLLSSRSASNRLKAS
CYP2C9 activ: human CYP2C9 activators, primary screen, biochemical, luminescence | Cytochrome P450 2C9 (Homo sapiens), P11712 | activation factor at 5 µM | 96,000 tested, 1.4% active | AID 1024, 2008 | recombinant CYP2C9, luciferin-H conversion; hits give high values; factor 1 = untreated enzyme, 0 = blocked;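 active = activation factor of 2 or more for CYP2C9 at a 5 µM dose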
CYP2C9 inh: blockers of cytochrome P450 2C9 activity – biochemical, luminescence, ADME assay, primary screen | CYP2C9 Supersomes, luciferin-H conversion | inhibition, % at 5 µM | 96,000 tested, 20% active;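 active = blocking of liver enzyme CYP2C9 beyond about 50% at 5 µM, limit read from the data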
PLK1 inh: human PLK1 kinase inhibitors, primary screen, biochemical, TR-FRET. recombinant PLK1 kinase, TR-FRET peptide phosphorylation. Serine/threonine-protein kinase PLK1 (Homo sapiens), P53350. 97,000 tested, 0.53% active. inhibition, % at 10 µM;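 active = inhibition of 50% or more in the single-concentration screen; inactive = inhibition below 50%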
CYP2C19 inhib: blockers of cytochrome P450 2C19 activity – biochemical, luminescence, ADME assay, primary screen; 96,000 tested, 21% active; inhibition, % at 5 µM; AID 778, 2007; CYP2C19 Supersomes, luciferin-H EGE luminescence, 30 min; P33261;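 active = CYP2C19 inhibition above a set limit at 5 µM in the primary screen, cut at about 50% in these data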
CYP2C19 activ: human CYP2C19 activators, primary screen, biochemical, luminescence. recombinant CYP2C19, luciferin-H EGE luminescence; hits give high values; 0 = fully inhibited enzyme, 1 = untreated enzyme. 96,000 tested, under 10 active. activation factor at 5 µM. Cytochrome P450 2C19 (Homo sapiens), P33261;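 active = activation factor of at least 2 at 5 µM in the primary screen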
Of the large screens only hits and unclear results are named; the others gave an inactive call.

CSc1ccccc1NC(=O)Nc1ccc(Cl)cc1	CYP2C9 inh 53, CYP2C19 inhib 85
O=c1/c(=C\c2ccc(O)cc2)sc2n1C(c1ccccc1)C(c1ccccc1)=NN=2 (configuration not stated)	CYP2C9 inh 56.5
COc1ccc(OC)c(CNc2ccc(F)c(Cl)c2)c1	CYP2C9 inh 58
Cc1snc(S(=O)(=O)/C(C#N)=N\Nc2ccccc2)c1C#N	CYP2C9 inh 92
COc1ccc(CN2CCN(c3ccccn3)CC2)cc1OCc1ccccc1	none (no result: Plk1 PBD FP, PLK1 inh)
CCc1ccc(NC(=O)c2onc(C)c2Cl)cc1	none
COc1ccccc1CNC(=O)c1ccc(CNc2c(N3CCCC3)c(=O)c2=O)cc1	none (no result: Plk1 PBD FP, PLK1 inh)
c1nc(NCC2CCCO2)c2[nH]cnc2n1 (configuration not stated)	none (no result: CYP2C9 activ, CYP2C9 inh, CYP2C19 inhib, CYP2C19 activ)
C=Cn1ccnc1P(=S)(c1ccc2c(c1)c1ccccc1n2CC)c1nccn1C=C	none
CCc1cc2c(=O)n(Cc3ccco3)c(SCC(=O)N3CCCc4ccccc43)nc2s1	CYP2C9 inh 87.2
COCCNC(=O)c1c[nH]n2c(=O)cc(C3CCN(C(=O)OC(C)(C)C)CC3)nc12	CYP2C9 inh 62.2
C=CCn1c(=S)[nH]c2ccc(Br)cc2c1=O	CYP2C19 inhib 62
COc1ccc(Cc2nnc(NC(=O)CSc3ccccc3)s2)cc1	none
C=CCC1CCCCC12NC(=O)NC2=O (configuration not stated)	none (no result: Plk1 PBD FP, PLK1 inh)
O=C(CC(c1ccco1)C1CCCCC1=O)c1ccccc1 (configuration not stated)	CYP2C9 inh 74.3, CYP2C19 inhib 61.5
CCOC(=O)c1cccc(S(=O)(=O)N(CCO)Cc2cc3cc(OC)c(OC)cc3[nH]c2=O)c1	none
CCOC(=O)c1ccc(NC(=O)CSc2nc3c(c(=O)n2-c2ccccc2OC)SCC3)cc1	none (no result: Plk1 PBD FP, PLK1 inh)
O=C(c1ccccc1)N1CCN(C2c3cccc4cccc(c34)C2NS(=O)(=O)c2ccccc2)CC1 (configuration not stated)	CYP2C9 inh 74.7, CYP2C19 inhib 51.5
Cc1cc(C)c2cc3c(N)c(C(=O)N4CCc5ccccc5C4)sc3nc2c1	none
CCCn1c(SCC(=O)NCCc2ccccc2)nnc1-c1cccnc1	none
O=c1cc(-c2ccccc2)nc2nc(CCc3ccccc3)[nH]n12	CYP2C9 inh 72
COc1ccc2[nH]c(=O)c(CN(C(=O)c3ccncc3)C(C)C)cc2c1	CYP2C9 inh 50
CCn1c(SCc2ccc(F)cc2)nnc1-c1nn(-c2ccccc2)ccc1=O	none
CCCc1cc(C(=O)N(C2CCCCC2)C2CCCCC2)no1	CYP2C9 inh 81, CYP2C19 inhib 64
c1ccc(N2CCN(c3nc4cc5c(cc4s3)OCCO5)CC2)cc1	none
O=C1CCC(C(=O)OCc2ccccc2)N1 (configuration not stated)	none
CN(C)C(CNC(=O)CSc1nnc(-c2ccco2)o1)c1ccccc1 (configuration not stated)	none (no result: CYP2C9 activ, CYP2C9 inh, CYP2C19 inhib, CYP2C19 activ)
COc1cccc(C2(CSc3nnc(-c4cc(OC)c(OC)c(OC)c4)o3)OCCO2)c1	CYP2C19 inhib 83.6
O=C(Oc1cccc(NC(=O)c2ccccc2Cl)c1)c1ccc([N+](=O)[O-])cc1	none
CC(=O)N(Cc1ccc2c(c1)OCO2)C1CC(=O)N(CCc2ccccc2)C1=O (configuration not stated)	CYP2C9 inh 53, CYP2C19 inhib 70
COc1cccc(C2=NOC(C(=O)Nc3ccccc3SC)C2)c1 (configuration not stated)	CYP2C9 activ 2.5, CYP2C19 inhib 62.6
Cc1cc(S(=O)(=O)Nc2ccc(C(=O)N3CCN(C(=O)c4ccco4)CC3)cc2)ccc1F	none
COc1ccc(C(CC(=O)c2ccccc2)C2CCCCC2=O)cc1 (configuration not stated)	CYP2C19 inhib 52.7
O=C(CCn1c(=O)oc2ccccc21)N1CCN(c2ccccc2F)CC1	CYP2C19 inhib 73.3
CCOC(=O)c1cnc(NCc2ccccc2)nc1C	CYP2C9 inh 62, CYP2C19 inhib 51 (no result: Plk1 PBD FP, PLK1 inh)
COc1ccc(Oc2ncc(CN3CCN(c4ccccc4)CC3)s2)cc1	CYP2C9 inh 93, CYP2C19 inhib 82
CCOC(=O)c1cccc(S(=O)(=O)N(CCO)Cc2cc3cc(OC)ccc3[nH]c2=O)c1	CYP2C19 inhib 56
CN(C)S(=O)(=O)c1cccc(C(=O)N2CCc3ccccc32)c1	none
COC(=O)C(Sc1nc(C)cc(C)c1C#N)c1ccccc1 (configuration not stated)	CYP2C19 inhib 53.9
O=C(NCc1ccc(F)cc1)c1cnc2sccn2c1=O	none (no result: Plk1 PBD FP, PLK1 inh)
COc1ccc2nc(SCC(=O)Nc3ccc(S(=O)(=O)N4CCCC4)cc3)c(C#N)cc2c1	CYP2C9 inh 91.1
O=C(c1cccc(-c2nnc(-c3ccccc3)o2)c1)N1CCCCC1	CYP2C9 inh 62, CYP2C19 inhib 56
Cc1ccc(-n2nc3c(c2NC(=O)c2c(-c4ccccc4Cl)noc2C)CSC3)cc1	none
CNC(=O)CSc1nnc(-c2ccc(S(=O)(=O)N3CCCC3)cc2)n1-c1cccc(C)c1C	CYP2C9 inh 88
Cc1cc(NO)nc(-c2ccc(Br)cc2)n1	none (no result: Plk1 PBD FP, PLK1 inh)
CCCCn1c(SCC(=O)Nc2nnc(C)s2)nc2c1c(=O)n(C)c(=O)n2C	none
Cc1cccc(C(=O)Nc2ccccc2C(=O)OCc2c(C)noc2C)c1	CYP2C9 inh 86.2
COc1ccccc1-n1c(SCC(=O)O)nnc1-c1ccc(S(=O)(=O)N2CCCCC2)cc1	none
O=C(NCCC(=O)N1CCN(c2ncccn2)CC1)c1ccccc1	none
O=S(=O)(/N=C(\Nc1ccc(F)cc1)C(F)(F)F)c1ccccc1	CYP2C9 inh 55.9
CC1CCc2nn(CC(=O)N3CCc4ccccc43)cc2C1 (configuration not stated)	none
Cc1cc(C=O)c(C)n1-c1ccc(NC2CCCC2)c([N+](=O)[O-])c1	none (no result: Plk1 PBD FP, CYP2C9 activ, CYP2C9 inh, CYP2C19 inhib, CYP2C19 activ)
COC(=O)C1=C(C)N(CCC2=CCCCC2)C(=O)C1	CYP2C19 inhib 98
COc1ccc2cc(CN(CCc3ccccc3)Cc3nnnn3Cc3ccco3)c(=O)[nH]c2c1	CYP2C9 inh 100, CYP2C19 inhib 96
N#CC(=C1CCCC1)c1nc(-c2ccccc2)cs1	none
CCN(CC)c1ccc(NC(=O)c2cccc(F)c2)c(C)c1	none
Cc1ccc(C)c(CSc2nnc(CCN)o2)c1	CYP2C9 inh 74.5, CYP2C19 inhib 90.1
O=C(c1ccccc1S(=O)(=O)NCc1ccccc1)N1CCCCC1	CYP2C19 inhib 89
COc1cc(OC)cc(-c2nnc(SCC(=O)N3CCCc4ccccc43)o2)c1	CYP2C19 inhib 92
Nc1ccc(Sc2cc(Cl)nc(N)n2)cc1	CYP2C9 inh 74.5, CYP2C19 inhib 53.3
COCCCNC(=S)NC1CC2CCCC(C1)N2Cc1ccco1 (configuration not stated)	none
